RE007 growth inh – qHTS Assay for Inhibitors of the HIV-1 protein Vpr | S. pombe RE007 Vpr strain, BacTiter-Glo ATP luminescence, 24 h | Potency, µM (series often up to 92.2 µM), for the others: at the top dose activity change, negative = less growth, hits mostly inhibitors | actives 0.21% (n = 360,000) | AID 651644, 2012; active means well fitted falling curve with a large enough effect; inconclusive means small, poorly fitted or top-dose-only effect; inactive means no such curve, though single readings can be large or run the other way; further: potency means the concentration at half of the fitted maximal effect; nearly all actives have a fitted effect of over 50% in size
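Fission yeast strain RE007, carrying one chromosomally integrated HIV-1 vpr copy, was seeded at OD 0.01 in PMG+AL medium with 23 nL pinned compound. After 24 h at 30 °C and 99% humidity, viability was read by BacTiter-Glo luminescence.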
Sm TGR block – qHTS Assay for the Inhibitors of Schistosoma Mansoni Peroxiredoxins; purified TGR, DTNB reduction, TNB absorbance 405 nm; actives 3% (n = 360,000); Potency, µM (series often up to 114 µM), for the others: at the highest dose activity change, negative = inhibition, most hits filed as inhibitors; further: potency means the concentration at half of the fitted maximal effect; nearly all actives have a fitted effect of over 60% in size
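First, TGR (20 nM dispensed) and NADPH were mixed with compound. Second, a 15 min room-temperature incubation followed. Third, further NADPH and then DTNB were added to start the reaction. Finally, TNB absorbance was monitored kinetically.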
TbPYK inhibitor – qHTS of Trypanosoma Brucei Inhibitors | TbPYK enzyme, Kinase-Glo Plus ATP luminescence, 45 min | actives 0.12% (n = 410,000) | AID 624173, 2012 | Potency, µM (doses to about 76.8 µM), for the others: top-dose activity, negative = inhibition, actives largely listed as inhibitors | pyruvate kinase (Trypanosoma brucei), Q57TT1; further: potency means the concentration at half of the fitted maximal effect; nearly all actives have a fitted effect of over 50% in size
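Luminescence from Kinase-Glo Plus, added after a 45-minute room-temperature reaction, served as the end-point read-out. The enzyme and substrate were preincubated with compound before ADP (130 uM final) initiated turnover. Concentration-effect curves came from normalized qHTS data.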
FBPA Giardia inh – qHTS Assay for Inhibitors of Fructose-1,6-bisphosphate Aldolase from Giardia Lamblia | actives 0.71% (n = 290,000) | Potency, µM (top dose mostly 59.6 µM), inactives show at the highest dose activity, negative = inhibition, most hits filed as inhibitors | AID 2451, 2010 | purified Giardia FBPA | A8B2U2; further: potency means the concentration at half of the fitted maximal effect; nearly all actives have a fitted effect of over 55% in size
Target sequence (A8B2U2 whole entry, looked up): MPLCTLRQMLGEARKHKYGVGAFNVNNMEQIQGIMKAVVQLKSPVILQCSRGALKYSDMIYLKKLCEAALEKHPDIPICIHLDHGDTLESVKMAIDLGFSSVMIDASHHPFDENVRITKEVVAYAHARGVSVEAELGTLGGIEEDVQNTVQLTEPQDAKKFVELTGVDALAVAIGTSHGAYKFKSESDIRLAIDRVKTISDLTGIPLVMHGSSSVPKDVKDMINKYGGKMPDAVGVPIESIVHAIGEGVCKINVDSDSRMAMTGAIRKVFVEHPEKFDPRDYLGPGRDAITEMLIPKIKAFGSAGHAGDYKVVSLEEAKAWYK
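Giardia FBPA (40 nM reagent) was preincubated 10 min at RT with compound (up to 57.5 uM final), then substrate plus GAPDH/TPI/NAD/arsenate coupling system with diaphorase/resazurin was added; resorufin fluorescence (525/598 nm) was read after 20 min.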
FMDV antiviral – High Throughput Screening for Foot and Mouth Disease Virus Antivirals | FMDV antiviral cell-based qHTS | Potency, µM (series often up to 57.9 µM), for the others: top-dose activity change, negative = inhibition, hits mostly inhibitors | actives 1.2% (n = 410,000) | AID 1159524, 2015; calls by dose curve; tested in HEK293T cells; further: read-out not given here; potency means the concentration at half of the fitted maximal effect; nearly all actives have a fitted effect of over 45% in size
HCMV antiviral – qHTS Assay for inhibitors of the human cytomegalovirus (HCMV); AID 1259415, 2018; HFF cells, HCMV-luciferase reporter, 72 h; active compounds read low; activity change, negative = inhibition, % at 57.5 µM; actives 4.5% (n = 410,000); in the data active means activity change below about -60%; inconclusive means no clear call, values can overlap the other calls; inactive means above about -39%
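Compounds were evaluated in HFFs infected with an HCMV luciferase reporter virus (MOI 1 PFU/cell). Luciferase in lysates collected 72 h post infection served as the replication measure.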
* marks the source's active call; other numbers are inactive results; ? = inconclusive; / = no result given; [ ] = dose if it differs, or a comment. Shown are actives, neighbours in structure and some others; about 7.7% of the full set was active somewhere. Unless noted, the call rests on the fitted dose curve; in most records, active means well fitted curve in the direction sought with a large enough effect; inconclusive means small, poorly fitted or top-dose-only effect, or another doubt; inactive means no such curve, though single readings can be large; an effect the other way counts as inactive or inconclusive. On the % scale 0 is the no-effect control and ±100 the full control effect.

SMILES | RE007 growth inh | Sm TGR block | TbPYK inhibitor | FBPA Giardia inh | FMDV antiviral | HCMV antiviral
COc1ccc(NC(=O)N2CC3(CCN(C(=O)c4c(C)noc4C)CC3)C2)cc1 | / | / | 0.2% | -6.9% | 0.8% | /
Cn1c2c(c(=O)n(C)c1=O)C(C(F)(F)F)(C(F)(F)F)N=C(CCC1CCCCC1)N2 | -12.1% | 8.1% | 0.7% | 0.9% | 14.1µM* | -103.0*
COc1ccc(-c2nn(-c3ccccc3)cc2/C=N/O)cc1 | 4.2% | 12.8% | 10.7% | 3.9% | 14.1µM* | 31.6
CCN(CC)C(=O)c1c(NC(=O)c2ccccc2)sc(C)c1C | -1.7% | -22.4% | -9.1% | 3.3% | 13.2% | -8.6
Cc1cccc(CSC(=N)N)c1 | -1.5% | -0.6% | -0.9% | -1.9% | 0.0% | -62.7*
O=C(NC1CCCc2c1cnn2-c1ccc(F)cc1F)c1ccccn1 (stereo unspecified) | 19.2% | 16.3%[57.1 µM] | 4.0% | 1.7% | -27.9% | -39.4
O=C(Nc1ccc2c(c1)OCCO2)c1coc2ccccc2c1=O | -11.2% | -1.0% | ? | -10.3% | 7.94µM* | -36.2
CCC(Cc1ccccc1)NC(=O)/C=C/c1ccco1 (stereo unspecified) | 2.2% | 10µM* | ? | 3.2% | -3.5% | -20.2
CCc1ccccc1N(C)C(=O)c1nn(-c2ccc(OC)cc2)c(=O)c2c1c1ccccc1n2C | / | 0.2% | 3.9% | / | -22.2% | 11.6
CN(CC(=O)Nc1c(Cl)cccc1Cl)C(=O)C1CSC2(C)CCC(=O)N12 (stereo unspecified) | -20.8% | 2.8% | -3.6% | / | -16.6% | -0.2
CCN(CC)CCC(c1cc(OC)c(OC)c(OC)c1)c1c(OC)cc(OC)c2c1OC(=O)CC2c1ccc(N(C)C)cc1 (stereo unspecified) | / | / | / | 0.5% | / | /
COCCCNC1=C(Cl)C(=O)c2ccccc2C1=O | ? | -31.9% | -6.3% | -12.4% | 4.1% | -22.1
C=CCn1c(SCC(=O)c2cccs2)nc2sc(C)cc2c1=O | 1.1% | -0.8% | 2.4% | 3.4% | 31.6µM* | -34.9
CCCC(=O)Nc1cccc(OCc2cc(=O)n3cccc(C)c3n2)c1 | / | 3.7% | 0.0% | / | 11.5% | 19.3
CC12CC(c3ccccc3O1)C(C(=O)N1CCOCC1)C(=O)N2 (stereo unspecified) | 6.6% | 4.4% | 1.0% | 0.5% | / | 34.7
COc1ccc2nc(Cl)c(C3CC(c4ccco4)=NN3C(=O)CCC(=O)O)cc2c1 (stereo unspecified) | 5.2% | ? | -15.0% | 20.1% | -0.9% | 3.4
Cc1ccc(NC(=O)C2Cc3ccccc3N2C(=O)c2ccccc2)cc1Cl (stereo unspecified) | / | 0.1% | 3.4% | / | -18.4% | -11.0
O=C1OCc2cc(NS(=O)(=O)c3cccs3)ccc21 | 26.2% | -0.1% | 1.9% | 4.0% | / | -62.7*
Cc1ccc(NC(=O)C2CCN(S(=O)(=O)c3c(C)noc3/C=C/c3ccco3)CC2)nc1 | -5.8% | -12.3% | 8.3% | 7.5% | 35.5µM* | -93.6*
Cc1nc(SCC(=O)c2cc(C)n(C3CC3)c2C)c2ccccc2n1 | 5.5% | / | 2.9% | / | 10µM* | ?
COC(=O)CN1C(=O)C(O)(CC(=O)c2ccc(F)cc2)c2ccccc21 (stereo unspecified) | / | -4.4% | 0.0% | / | -12.4% | -1.4
COc1ccc(S(=O)(=O)NCc2ccncc2)cc1NC(=O)c1ccccc1C | 3.9% | -1.5% | -15.1% | / | 12.8% | -26.0
CC1CCN(c2nc(CN3CCCCC3)nc3scc(-c4ccccc4)c23)CC1 | 5.5% | -1.6% | -0.3% | 12.4% | 31.6µM* | ?
O=C(CCSCCC(=O)N1CCCC1)N1CCCC1 | -25.6% | 39.8µM* | 3.2% | 5.8% | 6.0% | 16.0
C/C(=N/NC(=O)c1ccc(C(C)(C)C)cc1)c1ccccn1 | ? | / | -2.8% | / | -10.2% | -98.0*
SMILES | RE007 growth inh | Sm TGR block | TbPYK inhibitor | FBPA Giardia inh | FMDV antiviral | HCMV antiviral
Cc1ccnc(SCc2cn3c(C)cc(C)nc3n2)n1 | -10.9% | -2.2% | -4.3% | -14.8% | 13.2% | 4.7
CCOc1ccc2c(c1)[C@@H]1C=CC[C@@H]1[C@H](c1ccccc1Cl)N2 | / | -7.5% | -4.8% | / | 0.7% | -7.5
CC(=O)c1c(C)[nH]c(C(=O)OCC(=O)Nc2cccc(S(=O)(=O)N3CCCC3)c2)c1C | -0.6% | 1.6% | 1.0% | -6.0% | 14.1µM* | -65.1*
COc1cccc(OC(=O)CSc2nnc(-c3cccs3)o2)c1 | / | -2.3% | -2.2% | / | 1.2% | 31.0
O=C(NCCc1ccc(Cl)cc1)c1ccc(CSCc2cccc(Cl)c2)o1 | / | 2.1% | 3.6% | / | -24.3% | 1.2
C/C(=C\C(=O)c1ccccc1)NNC(=O)c1ccc(Cl)cc1 | 6.3% | -27.1% | 1.3% | 19.3% | 1.9% | -73.3*
c1ccc(CN2C3=NCCN3c3ccccc32)cc1 | / | 0.3% | -6.0% | -9.9% | ? | 11.4
CCCCCCCCn1sccc1=O | -9.4% | 0.0% | ? | / | 28.2µM* | -2.2
Cc1cccc(N(C)C(=O)CN(C)S(=O)(=O)c2ccc3[nH]c4c(c3c2)CCCC4)c1 | / | -0.9% | -10.1% | / | -7.3% | -9.0
c1ccc(-c2csc(=Nc3cccnc3)n2CC2CCCO2)cc1 (stereo unspecified) | 1.6% | -0.5% | -12.2% | -9.6% | -21.5% | -35.8
COc1ccc(Cl)cc1NC(=O)CC1CCCC1 | -2.1% | -10.6% | 1.1% | -6.2% | -11.7% | ?
CCCOC(=O)c1c(-c2ccccc2)c(-c2ccccc2)nn(C)c1=O | / | 6.1% | -2.0% | / | -5.4% | -17.4
Nc1ccc(Nc2nc(-c3cc4ccccc4oc3=O)cs2)cc1 | ? | 0.8%[57.1 µM] | -1.9% | -3.8% | 0.0% | -60.9*
C=C1C(=O)[C@]23C[C@H]1CC[C@H]2[C@]1(C)[C@@H](OC(C)=O)CC[C@@](C)(C(=O)OC)[C@H]1C[C@@H]3OC(C)=O | -14.1% | / | -9.0% | / | 11.2µM* | -100.0*
COc1ccc(-c2cc(NC=O)c3ncc(-c4cc(OC)c(OC)c(OC)c4)n3c2)cc1 | 8.1% | / | -8.2% | / | -14.6% | -80.7*
COc1ccc(NC(=O)c2c(C)oc3ccc(O)c(CN4CCN(Cc5ccccc5)CC4)c23)cc1Cl | / | -13.7% | 3.5% | / | -18.6% | -13.8
Cc1ccc(CNC(=O)Cc2coc3cc(C)cc(C)c23)cc1 | / | -2.1% | -3.7% | / | -5.1% | -23.7
Cc1ccn(CCC(=O)N2CCOc3ccc(C(O)C4CCCCC4)cc3C2)n1 (stereo unspecified) | / | / | / | / | -7.6% | /
CC(C)(C)NC(=O)/C(=C/c1ccco1)c1ccccc1 | -18.0% | ? | 0.0% | -1.4% | -21.3% | 29.2
